Inconclusive results are not listed. Activity calls are given as the source filed them. Unless noted, calls come from the whole dose curve; as a rule, active = well fitted curve in the direction sought with a large enough effect in the repeat runs; inconclusive = weak or mixed curves; inactive = no such curve, though single readings can be large; an effect the other way counts as inactive or inconclusive.
Experiments:
[1] = qHTS assay to identify small molecule antagonists of the androgen receptor (AR) signaling pathway using the MDA cell line - cell viability counter screen (AID 743041; note: nearly all actives have a fitted effect of over 45% in size)
How it was run: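 Viability read by CellTiter-Fluor fluorescence in the same wells as the antagonist screen, added after 15.5 h of a 16 h, 37C exposure. Human breast carcinoma MDA-kb2 AR-luc cells, compounds co-dosed with agonist R1881.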

[2] = qHTS assay to identify small molecule antagonists of the thyroid receptor (TR) signaling pathway - cell viability counter screen (AID 743064); note: nearly all actives have a fitted effect of over 50% in size
How it was run: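 In-well cytotoxicity read by CellTiter-Fluor (30 min, 37 C) following 23.5 h exposure of GH3 cells bearing a TRE-luciferase sensor. Compounds were added alongside 1 nM (final) T3 to drive TR transactivation.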

[3] = qHTS assay to identify small molecule antagonists of the thyroid receptor (TR) signaling pathway (AID 743065); note: series mostly up to about 70 µM; nearly all actives have a fitted effect of over 55% in size
How it was run: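 Antagonism measured as loss of luciferase signal in GH3 cells stably carrying a TRE-luciferase reporter, co-treated with compound and T3 (1 nM final) for 23.5 h at 37 C. Viability was read in the same well by CellTiter-Fluor.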

[4] = tested on: thyroid hormone receptor (rat, GH3 cells); experiment: qHTS assay to identify small molecule agonists of the thyroid receptor (TR) signaling pathway (AID 743066; calls by dose curve)
[5] = biological target: Estrogen receptor (Homo sapiens) (UniProt P03372); experiment: qHTS assay to identify small molecule antagonists of the estrogen receptor alpha (ER-alpha) signaling pathway (AID 743069; active = well fitted curve in the direction sought with a large enough effect in the signal ratio in the repeat runs, not every such curve was filed as active; the % refers to the signal ratio)
Estrogen receptor (Homo sapiens), sequence (P03372 whole entry, looked up): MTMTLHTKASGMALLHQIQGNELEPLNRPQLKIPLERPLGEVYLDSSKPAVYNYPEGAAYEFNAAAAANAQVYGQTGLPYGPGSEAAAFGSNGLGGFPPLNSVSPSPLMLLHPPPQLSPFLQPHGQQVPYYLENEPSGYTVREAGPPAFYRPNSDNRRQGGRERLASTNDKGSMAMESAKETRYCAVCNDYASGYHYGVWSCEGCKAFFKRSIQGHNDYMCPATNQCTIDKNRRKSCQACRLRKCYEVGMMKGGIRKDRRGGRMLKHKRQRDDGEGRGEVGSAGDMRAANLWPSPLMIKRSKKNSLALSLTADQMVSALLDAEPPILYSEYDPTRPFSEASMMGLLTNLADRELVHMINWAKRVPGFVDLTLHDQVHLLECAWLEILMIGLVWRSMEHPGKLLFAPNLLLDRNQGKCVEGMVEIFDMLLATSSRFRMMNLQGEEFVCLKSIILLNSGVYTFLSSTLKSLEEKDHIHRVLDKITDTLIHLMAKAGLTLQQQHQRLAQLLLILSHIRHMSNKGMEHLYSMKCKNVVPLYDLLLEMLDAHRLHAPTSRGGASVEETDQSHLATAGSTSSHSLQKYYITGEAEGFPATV
How it was run: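 Antagonist mode: compounds in DMSO were co-added with 17beta-estradiol to ER-alpha-bla HEK293 cells (2% charcoal-stripped serum) and left 18 h at 37C. Reporter inhibition was measured as FRET fluorescence after 2 h LiveBLAzer substrate at room temperature.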

[6] = biological target: Estrogen receptor (Homo sapiens) (UniProt P03372); experiment: qHTS assay to identify small molecule agonists of the estrogen receptor alpha (ER-alpha) signaling pathway (AID 743075; calls by dose curve;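 note: HEK293 GripTite cells with ER-alpha and UAS-driven beta-lactamase reporter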)
[7] = biological target: Estrogen receptor (Homo sapiens) (UniProt P03372); experiment: qHTS assay to identify small molecule agonists of the estrogen receptor alpha (ER-alpha) signaling pathway using the BG1 cell line (AID 743079); note: nearly all actives have a fitted effect of over 20% in size
[8] = qHTS assay to identify small molecule antagonists of the estrogen receptor alpha (ER-alpha) signaling pathway using the BG1 cell line (AID 743080; calls by dose curve;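 note: BG1 cells stimulated with 17beta-estradiol alongside compound; series mostly up to about 70 µM; nearly all actives have a fitted effect of over 25% in size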)
How it was run: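 Luminescence from a 4×ERE-luciferase reporter in BG1-Luc-4E2 cells served as read-out. Cells, pre-cultured 5 days in stripped-serum phenol-red-free medium, were exposed to compound with 17beta-estradiol co-stimulation for 21.5 h at 37 C.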

[9] = qHTS assay to identify small molecule antagonists of the estrogen receptor alpha (ER-alpha) signaling pathway using the BG1 cell line - cell viability counter screen (AID 743081);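 note: compound given together with 17beta-estradiol as the ER stimulus; series mostly up to about 70 µM; nearly all actives have a fitted effect of over 45% in size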
Aromatase (Homo sapiens) = Aromatase (Homo sapiens) (UniProt P11511); experiment: qHTS assay to identify aromatase inhibitors (AID 743083); note: series mostly up to about 70 µM; nearly all actives have a fitted effect of over 55% in size
Aromatase (Homo sapiens), sequence (P11511 whole entry, looked up): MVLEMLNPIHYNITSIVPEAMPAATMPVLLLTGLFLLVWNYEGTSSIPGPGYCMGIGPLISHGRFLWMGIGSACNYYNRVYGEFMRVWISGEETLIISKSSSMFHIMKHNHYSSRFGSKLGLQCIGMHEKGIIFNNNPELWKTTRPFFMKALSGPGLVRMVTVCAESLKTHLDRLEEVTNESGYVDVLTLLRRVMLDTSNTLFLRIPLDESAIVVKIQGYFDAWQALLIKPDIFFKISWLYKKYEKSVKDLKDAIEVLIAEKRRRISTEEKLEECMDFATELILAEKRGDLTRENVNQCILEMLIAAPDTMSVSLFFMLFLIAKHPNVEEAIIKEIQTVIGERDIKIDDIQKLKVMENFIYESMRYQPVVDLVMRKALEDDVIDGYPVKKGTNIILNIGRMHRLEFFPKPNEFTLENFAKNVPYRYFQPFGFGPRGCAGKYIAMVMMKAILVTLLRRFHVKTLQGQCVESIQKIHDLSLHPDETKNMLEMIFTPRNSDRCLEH

[10] = qHTS assay to identify aromatase inhibitors - cell viability counter screen (AID 743084);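 note: cells stimulated with testosterone during compound exposure; nearly all actives have a fitted effect of over 55% in size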
[11] = biological target: Aryl hydrocarbon receptor (Homo sapiens) (UniProt P35869); experiment: qHTS assay to identify small molecule that activate the aryl hydrocarbon receptor (AhR) signaling pathway (AID 743085);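 note: HG2L7.5c1 human HepG2 liver cells with stably integrated DRE-driven firefly reporter; series mostly up to about 70 µM; nearly all actives have a fitted effect of over 15% in size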
Aryl hydrocarbon receptor (Homo sapiens), sequence (P35869 whole entry, looked up): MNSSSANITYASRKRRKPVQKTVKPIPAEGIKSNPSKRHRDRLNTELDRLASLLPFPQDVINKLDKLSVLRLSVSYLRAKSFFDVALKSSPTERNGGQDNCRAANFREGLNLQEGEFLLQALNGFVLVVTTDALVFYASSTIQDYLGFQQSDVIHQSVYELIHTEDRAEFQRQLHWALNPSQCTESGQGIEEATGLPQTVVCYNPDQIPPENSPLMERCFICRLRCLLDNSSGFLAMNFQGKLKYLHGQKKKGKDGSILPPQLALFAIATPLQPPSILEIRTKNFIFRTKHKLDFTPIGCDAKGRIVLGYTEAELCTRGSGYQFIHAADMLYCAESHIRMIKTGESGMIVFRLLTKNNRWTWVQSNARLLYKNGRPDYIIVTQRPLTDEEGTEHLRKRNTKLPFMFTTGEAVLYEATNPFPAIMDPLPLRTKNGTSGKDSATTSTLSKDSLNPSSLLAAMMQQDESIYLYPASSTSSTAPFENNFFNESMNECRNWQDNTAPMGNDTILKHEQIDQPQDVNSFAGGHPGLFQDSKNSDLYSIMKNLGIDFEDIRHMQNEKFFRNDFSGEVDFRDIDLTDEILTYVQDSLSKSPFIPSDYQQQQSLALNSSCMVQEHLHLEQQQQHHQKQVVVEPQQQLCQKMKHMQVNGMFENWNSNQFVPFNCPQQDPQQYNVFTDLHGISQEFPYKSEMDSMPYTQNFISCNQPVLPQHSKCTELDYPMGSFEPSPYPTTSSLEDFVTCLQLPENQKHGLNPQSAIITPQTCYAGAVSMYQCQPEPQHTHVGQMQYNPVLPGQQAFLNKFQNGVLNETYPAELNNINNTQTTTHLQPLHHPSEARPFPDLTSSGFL
How it was run: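 Luminescence (ONE-Glo) from a dioxin-responsive-element luciferase reporter in HG2L7.5c1 HepG2 cells after 24 hr compound exposure at 37C; viability measured by CellTiter-Fluor fluorescence beforehand.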

[12] = qHTS assay to identify small molecule that activate the aryl hydrocarbon receptor (AhR) signaling pathway - cell viability counter screen (AID 743086);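 note: HepG2 liver cells carrying the AhR DRE luciferase reporter; series mostly up to about 70 µM; nearly all actives have a fitted effect of over 45% in size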
How it was run: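 Cytotoxicity counter screen: CellTiter-Fluor signal (30 min, 37 C) in 4000 HepG2 cells/well carrying the DRE-luciferase reporter, following 24 h compound exposure at 37 C.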

[13] = biological target: Peroxisome proliferator-activated receptor gamma (Homo sapiens) (UniProt P37231); experiment: qHTS assay to identify small molecule agonists of the peroxisome proliferator-activated receptor gamma (PPARg) signaling pathway (AID 743094; active = well fitted activation curve with a large enough effect in the signal ratio in the repeat runs, not every such curve was filed as active; the % refers to the signal ratio)
Peroxisome proliferator-activated receptor gamma (Homo sapiens), sequence (P37231 whole entry, looked up): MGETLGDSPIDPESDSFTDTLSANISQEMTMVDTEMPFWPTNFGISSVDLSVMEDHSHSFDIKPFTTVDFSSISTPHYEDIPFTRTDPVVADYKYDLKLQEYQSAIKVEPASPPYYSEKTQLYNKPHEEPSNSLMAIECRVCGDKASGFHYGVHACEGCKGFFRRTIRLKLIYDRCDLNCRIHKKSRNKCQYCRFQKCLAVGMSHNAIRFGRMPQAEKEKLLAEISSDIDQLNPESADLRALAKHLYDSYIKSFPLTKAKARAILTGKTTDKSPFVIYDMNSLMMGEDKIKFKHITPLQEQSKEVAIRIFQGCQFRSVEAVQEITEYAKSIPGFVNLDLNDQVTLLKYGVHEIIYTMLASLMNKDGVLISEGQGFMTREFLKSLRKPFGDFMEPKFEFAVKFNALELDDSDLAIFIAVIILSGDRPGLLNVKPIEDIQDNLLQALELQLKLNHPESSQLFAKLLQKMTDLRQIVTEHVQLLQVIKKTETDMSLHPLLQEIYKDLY
How it was run: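 Cell-based bla reporter, HEK293H background, PPARg-driven UAS. Pre-incubation 5 h, 37C, 5% CO2. Compound 17 h, 37C. Substrate 1 h RT; fluorescence.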

[14] = qHTS assay to identify small molecule antagonists of the estrogen related receptor (ERR) signaling pathway - cell viability counter screen (AID 1224818);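 note: series mostly up to about 46 µM; viability measured after 17.5 h of compound exposure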
How it was run: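 Cytotoxicity check run alongside the ERR antagonist screen: cells exposed to test compounds 17.5 h at 37 C, viability taken as CellTiter-Fluor fluorescence intensity.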

[15] = qHTS assay to identify small molecule antagonists of the estrogen related receptor (ERR) signaling pathway (AID 1224819;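 note: luminescence from an ERR-driven luciferase reporter measured with One-Glo reagent; series mostly up to about 46 µM; nearly all actives have a fitted effect of over 50% in size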)
How it was run: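 ERR reporter cells were plated at 2,000 cells/well and left 6 h at 37 C/5% CO2 before pin-tool transfer of compounds in DMSO. After 18 h at 37 C, One-Glo was added and luminescence was read 30 min later at room temperature.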

[16] = qHTS assay to identify small molecule agonists of the estrogen related receptor (ERR) signaling pathway (AID 1224820)
How it was run: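 An ERR cell line provided by NTP was seeded at 2,000 cells per well and allowed to settle for 6 h before compounds in DMSO were added. After 18 h at 37 C, luciferase activity was measured by One-Glo luminescence.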

[17] = tested on: estrogen-related receptor alpha (ERRalpha) with PGC-1alpha coactivator, human; experiment: qHTS assay to identify small molecule antagonists of the estrogen related receptor signaling pathway with the pleiotropic PPARgamma coactivator (PGC) (AID 1224821; calls by dose curve;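 note: series mostly up to about 46 µM; lower luminescence signal means antagonism of PGC/ERR signalling; nearly all actives have a fitted effect of over 50% in size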)
How it was run: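 A PGC/ERR cell line supplied by NTP is seeded, allowed 6 h at 37 C, and treated with test compounds in DMSO for 18 h. Signal is then measured as luciferase luminescence using One-Glo.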

[18] = qHTS assay to identify small molecule antagonists of the estrogen related receptor signaling pathway with the pleiotropic PPARgamma coactivator (PGC) cell viability counter screen (AID 1224822;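 note: series mostly up to about 46 µM; viability read after 17.5 h compound exposure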)
How it was run: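 Viable cell signal (CellTiter-Fluor, 30 min, 37 C/5% CO2) was measured in PGC/ERR cells after a 17.5 h compound incubation.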

[19] = qHTS assay to identify small molecule agonists of the estrogen related receptor signaling pathway with the pleiotropic PPARgamma coactivator (PGC) (AID 1224823)
How it was run: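 Compounds dissolved in DMSO are added by pin tool to PGC/ERR cells that have settled for 6 h, and incubation continues 18 h at 37 C. Reporter output is measured as One-Glo luminescence.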

[20] = qHTS assay to identify small molecule phospholipidosis (PLD) inducers (AID 1259344; active = well fitted curve in the direction sought with a large enough effect; an effect the other way counts as inactive or inconclusive)
How it was run: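 Phospholipid accumulation was scored by imaging: fixed, Hoechst-counterstained HepG2 cells stained with LipidTOX Red after 24 h compound exposure at 37 C. Read-outs were pit count and pit intensity per well or per cell, with amiodarone and DMSO controls.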

[21] = biological target: Nuclear receptor subfamily 1 group I member 2 (Rattus norvegicus) (UniProt Q9R1A7); experiment: Rat pregnane X receptor (rPXR) activation by small molecules, qHTS assay (AID 1346983); settings: rPXR luciferase reporter cells, One-Glo luminescence, 24 h; max activation: active compounds read high; note: nearly all actives have a fitted effect of over 20% in size
Nuclear receptor subfamily 1 group I member 2 (Rattus norvegicus), sequence (Q9R1A7 whole entry, looked up): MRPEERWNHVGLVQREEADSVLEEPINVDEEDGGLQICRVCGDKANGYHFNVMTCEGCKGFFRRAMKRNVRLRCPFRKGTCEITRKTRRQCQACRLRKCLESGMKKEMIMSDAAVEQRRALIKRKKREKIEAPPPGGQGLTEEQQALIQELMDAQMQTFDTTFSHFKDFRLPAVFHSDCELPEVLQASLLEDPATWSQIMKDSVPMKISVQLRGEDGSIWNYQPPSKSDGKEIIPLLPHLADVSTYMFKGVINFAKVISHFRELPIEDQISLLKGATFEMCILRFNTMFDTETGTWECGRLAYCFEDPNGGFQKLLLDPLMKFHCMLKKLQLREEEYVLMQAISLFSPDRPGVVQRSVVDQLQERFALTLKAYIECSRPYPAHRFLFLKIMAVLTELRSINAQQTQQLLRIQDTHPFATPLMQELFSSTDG
How it was run: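 Luminescent readout (One-Glo luciferase, 30 min room temperature) followed 24 hr compound treatment at 37 C of rPXR cells plated 2,000 per well and preincubated 5hr; qHTS format with compounds delivered in DMSO.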

[22] = biological target: Nuclear receptor subfamily 1 group I member 2 (Homo sapiens) (UniProt O75469); experiment: CYP3A4 induction through human pregnane X receptor (PXR) by small molecules, qHTS assay (AID 1346984); note: nearly all actives have a fitted effect of over 40% in size
How it was run: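 Human PXR activation is tracked via CYP3A4 promoter-luciferase in DPX-2 (HepG2) cells. Compounds treat cells for 24hr at 37C, and luminescence is read after One-Glo.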

[23] = biological target: Nuclear receptor subfamily 1 group I member 2 (Homo sapiens) (UniProt O75469); experiment: Human pregnane X receptor (PXR) activation by small molecules, qHTS assay (AID 1346985); note: nearly all actives have a fitted effect of over 40% in size
How it was run: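 DPX-2 cells (HepG2 co-transfected with a PXR response element and a CYP3A4-promoter luciferase construct) were seeded at 2,000 per well, rested 5 hr at 37C, then exposed to DMSO-dissolved compounds for 24 hr. Activation was read as luciferase luminescence.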
% is set by controls: 0 for no effect and ±100 for the full control effect.

CCCN1CCC[C@H](c2cccc(O)c2)C1
inactive: Potency [1] | Potency [2] | Potency [3] | Potency [4] | Potency [5] | Potency [6] | Potency [7] | Potency [8] | Potency [9] | Potency (Aromatase (Homo sapiens)) | Potency [10] | Potency [11] | Potency [12] | Potency [13] | Potency [14] | Potency [15] | Potency [16] | Potency [17] | Potency [18] | Potency [19] | Potency [20] | max activation [21] -2.62% | Potency [22] | Potency [23]
